Bioassay records deposited in PubChem by The Scripps Research Institute Molecular Screening Center.
An excerpt weighted towards active compounds, which were near 1.8% of everything screened.
LYPLA2 inh – LYPLA2 inhibitors, primary screen, counter-screen for PME1 inhibitor project, biochemical, fluorescence polarization, FP-Rh probe ABPP. Acyl-protein thioesterase 2 (Homo sapiens), O95372. recombinant LYPLA2. inhibition, % at 5.9 µM. 320,000 tested, 0.38% active. AID 2177, 2009;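 active = inhibition above the screen-wide mean plus 3 SD, limit set per campaign, cut at about 26% in these data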;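 also: 0% = LYPLA2 with DMSO and 100% = wells lacking LYPLA2 enzyme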
Fam108B counter – mouse Fam108B serine hydrolase inhibitors, primary screen, counter-screen for RBBP9 inhibitor project, biochemical, fluorescence polarization; inhibition, % at 9.51 µM; recombinant Fam108B, FP-Rh probe fluorescence polarization; 300,000 tested, 0.33% active;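 active = inhibition above the screen mean inhibition plus 3 SD, computed separately per campaign, cut at about 18% in these data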;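 also: inhibitors lower polarization as less probe binds the enzyme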
PME-1 primary – PME-1 inhibitors via competitive probe labeling, primary screen, biochemical, fluorescence polarization, FP-Rh probe, HTS; recombinant PME-1; AID 2130, 2009; Protein phosphatase methylesterase 1 (Homo sapiens), Q9Y570; inhibition, % at 5.9 µM; 320,000 tested, 0.53% active;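 active = inhibition above the campaign mean of all compounds plus 3 SD, cut at about 26% in these data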;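 also: competitive labeling of PME-1 active site by serine hydrolase directed probe; 0% = PME-1 with DMSO and 100% = wells lacking PME-1 enzyme; inhibitors block probe labeling so polarization falls and inhibition rises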
LYPLA1 counter – LYPLA1 inhibitors, primary screen, counter-screen for PME1 inhibitor project, biochemical, fluorescence polarization, FP-Rh probe ABPP | Acyl-protein thioesterase 1 (Homo sapiens), O75608 | recombinant LYPLA1 | 320,000 tested, 0.16% active | inhibition, % at 5.9 µM;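 active = inhibition above the mean of all tested compounds plus 3 SD, set per campaign, cut at about 14% in these data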;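 also: inhibitors block serine hydrolase probe labeling of LYPLA1 so polarization falls; 0% = enzyme with DMSO and 100% = wells lacking LYPLA1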
PAD4 FP inh – human PAD4 inhibitors, primary screen, biochemical, fluorescence polarization, 1536-well format; recombinant PAD4, RCA probe fluorescence polarization; inhibition, % at 6.36 µM; 330,000 tested, 0.41% active; AID 485272, 2010;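 active = percent inhibition above a cutoff equal to the mean of all tested compounds plus 3 SD, cut at about 15% in these data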;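 also: 0% = PAD4 with RCA probe and DMSO and 100% = probe without PAD4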
Target sequence (Q9UM07 whole entry, looked up): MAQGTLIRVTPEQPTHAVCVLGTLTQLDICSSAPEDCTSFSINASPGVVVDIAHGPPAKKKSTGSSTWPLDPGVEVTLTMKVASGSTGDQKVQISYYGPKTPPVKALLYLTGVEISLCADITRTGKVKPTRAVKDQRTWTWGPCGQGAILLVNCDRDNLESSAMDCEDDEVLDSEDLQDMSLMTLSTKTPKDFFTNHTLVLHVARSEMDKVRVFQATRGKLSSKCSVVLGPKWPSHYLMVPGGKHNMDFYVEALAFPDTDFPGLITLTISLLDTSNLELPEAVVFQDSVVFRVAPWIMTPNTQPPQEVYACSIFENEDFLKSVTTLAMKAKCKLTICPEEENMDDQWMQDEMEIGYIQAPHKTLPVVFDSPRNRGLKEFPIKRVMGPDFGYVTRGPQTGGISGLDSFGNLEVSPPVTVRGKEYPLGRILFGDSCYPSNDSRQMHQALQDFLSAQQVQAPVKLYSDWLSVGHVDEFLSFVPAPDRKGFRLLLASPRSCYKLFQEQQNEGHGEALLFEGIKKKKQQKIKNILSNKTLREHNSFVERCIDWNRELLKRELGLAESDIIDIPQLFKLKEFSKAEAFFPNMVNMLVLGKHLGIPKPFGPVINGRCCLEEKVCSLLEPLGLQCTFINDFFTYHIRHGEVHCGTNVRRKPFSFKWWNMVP
GSTO1 inh – inhibitors of recombinant GSTO1, primary screen, counter-screen for RBBP9 inhibitor project, biochemical, fluorescence polarization; 300,000 tested, 1.1% active; inhibition, % at 5.96 µM; activity-based probe fluorescence polarization;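 active = inhibition above the campaign mean inhibition plus 3 SD, cut at about 35% in these data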;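 also: 0% = GSTO1-1 with DMSO and 100% = wells lacking GSTO1-1 enzyme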
PAD4 confirm – human PAD4 inhibitors, confirmation, biochemical, fluorescence polarization; AID 488796, 2010; inhibition, % at 6.36 µM; 1,200 tested, 28% active; recombinant PAD4, RCA probe fluorescence polarization; shares compounds with PAD4 FP inh;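 active = mean inhibition across replicates above the hit cutoff set by the earlier primary screen, cut at about 15% in these data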;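 also: inhibitors block active-site labeling by the probe so polarization falls; 0% = PAD4 with probe and DMSO and 100% = probe without PAD4 enzyme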
* marks the source's active call; other numbers are inactive results; · = no result given; + = active, no number.

SMILES	LYPLA2 inh	Fam108B counter	PME-1 primary	LYPLA1 counter	PAD4 FP inh	GSTO1 inh	PAD4 confirm
CC1=NN(c2cccc([N+](=O)[O-])c2)C(=O)C1	5	0	-1	-2	-14	24	·
O=C1NCCOC(=O)[C@@H](Cc2ccc(F)cc2)C/C=C\C[C@@H]1CC(=O)N(CCO)Cc1ccccc1	·	·	·	·	20*	·	-2
CN(C)c1ccc(N2C(=O)CSC2=S)cc1	-26	-9	-25	-19	-37	-65	·
Cc1cc(C)cc(NC(=S)/C(=C(\[O-])c2ccc(Cl)s2)[n+]2cccc(C)c2)c1	1	-2	-3	1	90*	-2	-4
CCN(CC)c1ccc(C(=O)c2ccccc2C(=O)O)c(O)c1	13	9	9	13	21*	10	26*
O=S(c1ccc2ccccc2c1)c1cnns1 (stereo unspecified)	-6	0	1	-3	19*	29	19*
COc1cc(C[C@@H](C)[C@@H](C)Cc2ccc(O)c(OC)c2)ccc1O	·	·	·	·	2	·	·
Cc1ccccc1Nc1nc(-c2sc(NC(=O)c3ccc([N+](=O)[O-])cc3)nc2C)cs1	-13	14	5	-17	6	3	·
N#CC1=C(N)Oc2n[nH]c(-c3cccs3)c2C1c1ccsc1 (stereo unspecified)	-2	4	6	-3	17*	21	-10
CC(=O)c1cccc(NC(=O)CSC(=O)c2ccccc2)c1	8	-1	9	4	15*	3	18*
Cc1cc(N(C)C)nc(Nc2ccccc2)n1	-2	·	-3	-1	-6	·	·
CCn1c(=O)cc(SCC(=O)N2CCN(c3ccccc3F)CC2)c2ccccc21	4	1	7	0	0	-3	·
COc1ccc(-n2c(C)cc(/C=N/Nc3nnc(C)n3N)c2C)cc1	3	-1	13	0	36*	46*	3
COC(=O)C(F)(Sc1c(C)n(C)n(-c2ccccc2)c1=O)C(F)(F)F (stereo unspecified)	-2	0	1	2	48*	2	34*
CCC1C(=O)N=C(SCC(=O)Nc2ccc(C(=O)OC)cc2)NC1=O (stereo unspecified)	2	0	-1	2	16*	0	21*
CCN1C(=O)c2ccccc2S(=O)c2ccc(C(=O)NCCN(CC(C)C)CC(C)C)cc21 (stereo unspecified)	7	-2	0	4	-5	-2	·
Cc1ccc(-c2nn(-c3ccccc3)cc2C=O)o1	2	4	1	-2	17*	5	2
COc1cccc(N2C(=O)CC(Nc3ccc(N4CCOCC4)cc3)C2=O)c1 (stereo unspecified)	3	-5	5	-1	31*	7	2
COC(=O)c1ccc(NC(=O)CSC2=NCCN2)cc1	-7	3	-7	-2	18*	2	30*
Cc1c(NC(=O)CSc2nccn2C)c(=O)n(-c2ccccc2)n1C	-4	-1	-2	-1	+	9	-6
O=[N+]([O-])c1cc(S(=O)(=O)Nc2ccccc2)ccc1N1CCN(c2ccc(O)cc2)CC1	20	8	11	-1	1	-2	·
Cc1nnc(N/N=C/c2ccccc2C(F)(F)F)n1N	1	1	-1	0	18*	3	0
COc1ccc(/C=C2/SC(=S)N(CCCC(=O)Nc3cccc(O)c3)C2=O)cc1	-36	-6	-20	-26	0	-11	·
COCC(=O)N1CCC(Oc2ccc(C(=O)N3CCCCC3COC)cc2)CC1 (stereo unspecified)	4	0	-4	4	2	3	·
N#C/C(=C\c1ccc(N2CCOCC2)o1)c1nc2ccccc2[nH]1	-56	-101	-78	-16	6	-59	·
SMILES	LYPLA2 inh	Fam108B counter	PME-1 primary	LYPLA1 counter	PAD4 FP inh	GSTO1 inh	PAD4 confirm
O=C(COC(=O)c1ccccc1OCc1ccccc1Cl)NCC1CCCO1 (stereo unspecified)	·	·	·	·	2	·	·
CCOc1ccc(S(=O)(=O)N(C)CC(=O)NCc2ccco2)cc1	2	0	3	-3	1	0	·
Nc1ccc(-c2c3ccc(=O)cc-3oc3cc(O)ccc23)cc1C(=O)O	8	11	9	8	23*	-2	33*
Cc1ccc(C(=O)NCC(=O)OCN2C(=O)c3ccccc3C2=O)cc1C	-2	·	3	1	0	·	·
CCOc1ccc(NC(=O)CN(C)C(=O)CC2CC3CCC2C3)cc1OCC (stereo unspecified)	10	1	-1	7	45*	4	4
CCN(c1ccccc1)S(=O)(=O)c1ccc(OC)c(NC(=O)CNC)c1	-4	-5	-4	0	-13	-13	·
COc1ncnc2c1NC1=C(S2)C(=NCCC(=O)O)CC(C)(C)C1	7	0	4	10	20*	3	24*
Cc1ccc(NC(=O)Cn2cnc3c(cnn3C(C)(C)C)c2=O)cc1	3	0	-2	0	1	6	·
COc1ccc(S(=O)(=O)Nc2ccccc2C)cc1	-1	-1	-14	-1	75*	-4	3
Cc1c(NC(=O)C(C)OC(=O)c2cc(-c3cccc4ccccc34)nc3ccccc23)c(=O)n(-c2ccccc2)n1C (stereo unspecified)	13	4	12	5	19*	8	4
COc1cc(OC)cc(C(=O)N2CC(=O)Nc3ccccc32)c1	6	-4	-1	3	-2	-4	·
Cc1nn(C)c(C)c1CN(C(=O)C1CCC(=O)N(C2CCCCCC2)C1)C(C)C (stereo unspecified)	-1	-3	1	3	1	3	·
CCCCCN1N=C(C)CC1=O	-4	-2	-5	-4	22*	30	-1
COc1cc(/C=N/Nc2nncn2N)ccc1OCc1c(C)no[n+]1[O-]	2	1	5	1	45*	16	-9
C#CCOCCOCCOCCNc1nc(N2CCN(C(=O)[C@H]([C@@H](C)CC)n3cc([C@@H](N)Cc4ccc(O)cc4)nn3)CC2)nc(N2CCN(C(=O)[C@H](CCCCN)n3cc([C@@H](N)CC(C)C)nn3)CC2)n1	-10	7	1	0	1	-6	·
CC(=O)NCCC(=O)Nc1sc2c(c1-c1nc3ccccc3[nH]1)CCCC2	-5	1	4	2	-1	6	·
O=C(O)c1cc(S(=O)(=O)Nc2ccc3oc(=O)sc3c2)ccc1O	-2	4	2	1	37*	60*	19*
